The sample as a whole holds a higher share of hits than the screen did.
EZH2 inh: EZH2/PRC2 methyltransferase inhibitors, primary screen, biochemical, DELFIA time-resolved fluorescence, single point | PRC2 H3K27 methylation, DELFIA TRF, 1 h | 57,000 compounds, 0.35% hits | Histone-lysine N-methyltransferase EZH2 (Homo sapiens), Q15910 | inhibition, % at 12.5 µM;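 active = mean inhibition of replicates at least 50% and every single replicate also reaching 50%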;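 note: dimethyl H3K27 on biotinylated H3 21-44 peptide detected by antibody; plate controls were median neutral control wells for no effect and median positive control wells for full effect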
An asterisk follows results filed as active.

Results for CCCCC/C=C/C/C=C/C/C=C/C/C=C/CCCC(=O)Nc1ccc(O)cc1 ?
EZH2 inh: 69.4*

What do the screens show for `CCC(=O)Nc1ccc(Cl)c(Cl)c1`?
EZH2 inh: 2.2

How did [N-]=[N+]=Nc1cccc(C(=O)O)c1 do in these assays?
EZH2 inh: -6.5

What do the screens show for `CC(C)(C)ONC(=O)CN=[N+]=[N-]`?
EZH2 inh: 12.6

How did CCCCC/C=C\C/C=C\C/C=C\C/C=C\CCCC(=O)NCc1ccc(O)c(OC)c1 do in these assays?
EZH2 inh: 43.4

Compound activity as filed in PubChem BioAssay.
